# Test results published in PubChem BioAssay.
# The other results are listed elsewhere or left out. Active and inactive are the calls of the source.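 The calls were made as follows: active = membrane potential signal moves up or down beyond 5 SD from buffer-only wells, on both duplicate plates; inactive = the rest.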
# Assay: nonspecific voltage dye response without TRPC6 – cell-based, parental HEK293, counter-screen for TRPC6 modulator project, confirmation (AID 488924)
# Details: parental HEK293, membrane potential dye fluorescence; at 10 µM
Compound,outcome,membrane potential signal change
CCCCN(C)CCCNC(=O)c1cc(-c2cccs2)nc2ccccc12,inactive,
Cc1ccc(NC(=S)N(CCCN2CCCC2)Cc2cccn2Cc2ccc(Cl)cc2)cc1,inactive,
O=C(c1ccc(-n2cnnn2)cc1)N1CCN(C(c2ccccc2)c2ccccc2)CC1,,251% (active)
CC(=O)Nc1ccc(NC(=O)CN2CCCC(C)C2)c(Cl)c1 (stereo not drawn),inactive,
CCCN(CCc1ccccc1)C1CCc2c(O)cccc2C1 (stereo not drawn),,202% (active)
Cc1cc(C)c2nc3nc(C)cc(C)c3c(N)c2c1,inactive,
CCN(CC)CCNc1nc(-c2ccc(OC(F)F)cc2)c(C)s1,inactive,
CCOc1nc(NCCN2CCOCC2)nc(Nc2ccc(C)cc2)n1,,98% (active)
CCOc1ccc(/C(O)=C2/C(=O)C(=O)N(Cc3cccnc3)C2c2ccc(N(C)C)cc2)c(C)c1 (stereo not drawn),inactive,
O=C1CN(C(=O)c2ccccc2F)C(c2ccc(F)cc2)c2cc(F)ccc2N1 (stereo not drawn),,106% (active)
Cc1nc(C(=O)NCc2ccccc2)sc1C1(C)CC(c2cccnc2)=NO1 (stereo not drawn),inactive,
CCOC(=O)c1sc2nc(CSCC(=O)OCc3ccc(C(=O)OC)o3)[nH]c(=O)c2c1C,,148% (active)
c1ccc(C2CNCc3c2ccc2ccccc32)cc1 (stereo not drawn),inactive,
COc1ccc(Br)cc1/C=N/n1c(C)nnc1C,inactive,
Clc1ccc(-n2nnnc2-c2cnc(-c3ccccn3)nc2-c2cccs2)cc1,,133% (active)
Cc1ccc2c(c1)C1CN(C)CCC1N2C(=S)Nc1ccc(Cl)cc1Cl (stereo not drawn),inactive,
COC(=O)c1c(NC(=O)c2ccc(S(=O)(=O)N3CCOCC3)cc2)sc2c1CCN(C(C)C)C2,,-96% (active)
Cc1c(CCOC(=O)CC23CC4CC(CC(C)(C4)C2)C3)sc[n+]1Cc1ccc([N+](=O)[O-])cc1,,-103% (active)
CCc1ccc(OCC(=O)N(Cc2ccccc2)C2CCS(=O)(=O)C2)cc1 (stereo not drawn),inactive,
COC(=O)c1ccccc1NC(=O)C1CCN(S(=O)(=O)c2cc(OC)ccc2OC)CC1,inactive,
CC(C)(C)Nc1nc(-c2ccccn2)nc2ccccc12,,-424% (active)
CCCc1cc(=O)oc2c(C)c(O)c(CN3CCCCC3)cc12,inactive,
CCCCN(CCCC)CC(O)Cn1c2ccccc2c(=O)c2ccccc21 (stereo not drawn),inactive,
